Common to all, as to test: NCI-60 one-dose screen, 48 h (100 = growth as untreated, 0 = no growth, -100 = all killed)
One assay deals with HCT-15 colon. The conditions noted are these: 10 µM unless noted.
A further assay deals with HT29 colon. The following applies: 10 µM unless noted.
For the next assay, the system named is SNB-75 CNS. The conditions noted are these: 10 µM unless noted.
Another assay relates to SNB-19 CNS. The following applies: 10 µM unless noted.
In the next assay the test system is U251 CNS. The following applies: 10 µM unless noted.
For another assay, the system named is SK-MEL-5 melanoma. The following applies: 10 µM unless noted.
A further assay has as its system UACC-62 melanoma. The following applies: 10 µM unless noted.
For another assay, the system named is LOX IMVI melanoma. The conditions noted are these: 10 µM unless noted.
The test system of the next assay is SK-MEL-28 melanoma. The conditions noted are these: 10 µM unless noted.
The next assay concerns SK-MEL-2 melanoma. The conditions noted are these: 10 µM unless noted.
The next assay concerns EKVX NSCLC. The conditions noted are these: 10 µM unless noted.
A further assay has as its system SN12C renal. The conditions noted are these: 10 µM unless noted.
A further assay has as its system UO-31 renal. The following applies: 10 µM unless noted.
A further assay has as its system TK-10 renal. The conditions noted are these: 10 µM unless noted.
Another assay concerns ACHN renal. The conditions noted are these: 10 µM unless noted.
The next assay concerns CAKI-1 renal. The conditions noted are these: 10 µM.
In the next assay the test system is A498 renal. The conditions noted are these: 10 µM unless noted.
Another assay deals with CCRF-CEM leukemia. The following applies: 10 µM unless noted.
The test system of the next assay is MOLT-4 leukemia. The conditions noted are these: 10 µM unless noted.
The test system of a further assay is PC-3 prostate. The conditions noted are these: 10 µM unless noted.

Compounds without any hit were thinned out: in the full panel of roughly 83,000, 20% have a hit.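 Method: cells in 96-well plates; compound added at one concentration; 48 h incubation; percent growth measured; values under 10 scored active.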 A number with no mark means an inactive call. Activity calls are given as the source filed them.

Turning to `CC(C)SC1=NC(=C(C(=N1)NC2=ClC=CC=C2)C#N)C3=CC=CC=C3`, the growth was 63% in the assay on HCT-15 colon; 80.5% in the assay on HT29 colon; 26.5% with SNB-75 CNS; 69.5% in the assay with SNB-19 CNS; 49.7% in the assay on U251 CNS; 91.2% with SK-MEL-5 melanoma. The growth in the assay with UACC-62 melanoma was 84%; in the assay on LOX IMVI melanoma it was 70%; in the assay with SK-MEL-28 melanoma, 87.7%; in the assay on SK-MEL-2 melanoma it was 125%; in the assay on EKVX NSCLC, 84%; in the assay on SN12C renal, 36.7%. Further, the growth is 24.7% in the assay with UO-31 renal; 112% in the assay on TK-10 renal; 23.4% in the assay on ACHN renal; 64.5% with CAKI-1 renal; 71.6% in the assay on A498 renal; 63.4% in the assay with CCRF-CEM leukemia. In the assay on MOLT-4 leukemia, the growth was 83.3%.
On to `CCN1C/C(=N\S(=O)(=O)c2ccccc2)N(CC)C1=S`, for which the growth was 101% in the assay on HCT-15 colon; 108% with HT29 colon; 91.3% in the assay on SNB-75 CNS; 98.2% with SNB-19 CNS; 97.4% in the assay with U251 CNS; 102% in the assay with SK-MEL-5 melanoma. The growth in the assay with UACC-62 melanoma is 95.2%; in the assay on LOX IMVI melanoma, 99.3%; with SK-MEL-28 melanoma, 104%; in the assay with SK-MEL-2 melanoma, 104%; in the assay with EKVX NSCLC it was 99%; in the assay on SN12C renal it was 98.1%. The growth was 89.9% in the assay with UO-31 renal; 100% with TK-10 renal; 102% in the assay with ACHN renal; 95.3% in the assay on CAKI-1 renal; 101% with MOLT-4 leukemia.
As for `COc1ccc2c(c1)c(-c1nnc(N)nc1-c1cn(C)c3ccccc13)cn2C`, the growth is 87% in the assay on HCT-15 colon; 96% in the assay with HT29 colon; 42.9% in the assay with SNB-75 CNS; 93.2% in the assay with SNB-19 CNS; 102% with U251 CNS; 97.8% in the assay on SK-MEL-5 melanoma. For the same molecule, the growth was 79% in the assay on UACC-62 melanoma; 90.8% with LOX IMVI melanoma; 97.3% in the assay on SK-MEL-28 melanoma; 95.2% in the assay on SK-MEL-2 melanoma; 92.7% in the assay with EKVX NSCLC; 93.2% in the assay with SN12C renal. The growth is 70.8% with UO-31 renal; 94.1% with TK-10 renal; 94.5% in the assay on ACHN renal; 75.7% with CAKI-1 renal; 94.4% in the assay with MOLT-4 leukemia.
As for `C=C1C(=O)O[C@@H]2/C=C(/C)C3=CC(=O)[C@@](C)(C[C@H](OC(=O)/C(C)=C\C)[C@@H]12)O3`, the growth in the assay with HCT-15 colon was -2.86% (active); in the assay on HT29 colon it was -38.7% (active); in the assay with SNB-75 CNS it was 44.4%; in the assay with SNB-19 CNS, 64.4%; in the assay with U251 CNS, 28.8%; with PC-3 prostate, 36.6%. Further, the growth was -44.8% (active) with LOX IMVI melanoma; -28.5% (active) in the assay on SK-MEL-2 melanoma; 21.6% in the assay with EKVX NSCLC; -85.4% (active) in the assay with UO-31 renal; -18% (active) in the assay with TK-10 renal; -39.1% (active) in the assay with ACHN renal. Besides, the growth is 6.13% (active) in the assay with CAKI-1 renal, 59.5% with A498 renal, -14.9% (active) in the assay with CCRF-CEM leukemia and 0.44% (active) with MOLT-4 leukemia.
For the molecule `N#Cc1c(NC(=O)c2ccc(F)c(Cl)c2)sc2c1CCC(=O)C2`, the growth in the assay with HCT-15 colon is -38.6% (active); in the assay with HT29 colon it was 8.89% (active); in the assay with SNB-75 CNS it was -0.913% (active); in the assay on SNB-19 CNS it was 15.1%; in the assay on U251 CNS it was 11.6%; with SK-MEL-5 melanoma, -75.6% (active). Moreover, the growth in the assay with UACC-62 melanoma was -69.7% (active); in the assay on LOX IMVI melanoma, -16.1% (active); with SK-MEL-28 melanoma it was -66.9% (active); in the assay with SK-MEL-2 melanoma it was 18.3%; in the assay on EKVX NSCLC it was 13.1%; in the assay on SN12C renal, 4.43% (active). In addition, the growth is -99% (active) with UO-31 renal; 15.3% with TK-10 renal; -98.8% (active) with ACHN renal; -67% (active) in the assay with CAKI-1 renal; 8.21% (active) with CCRF-CEM leukemia; 3.13% (active) with MOLT-4 leukemia.
For the molecule `CC1OC(O[C@@H]2[C@H](O)C(CO)OC(O[C@H]3COC(O[C@H]4CC[C@]5(C)[C@H]6CC[C@]78OC[C@@]9(CCC(C)(C)C[C@H]97)[C@H](O)C[C@@]8(C)[C@]6(C)CC[C@H]5C4(C)C)[C@@H](OC4OC(CO)[C@@H](O)[C@@H](O)[C@@H]4O)[C@@H]3O)[C@H]2OC2OC[C@@H](O)[C@@H](O)[C@@H]2O)[C@@H](O)[C@@H](O)[C@H]1O` (stereo not given in full), the growth is -52.8% (active) in the assay with HCT-15 colon; -79% (active) in the assay with HT29 colon; -87.1% (active) in the assay with SNB-75 CNS; -69.2% (active) with SNB-19 CNS; -86.8% (active) in the assay with U251 CNS; -85.4% (active) in the assay with PC-3 prostate. The growth in the assay with LOX IMVI melanoma is -82.7% (active); in the assay on SK-MEL-2 melanoma, -81.4% (active); in the assay on EKVX NSCLC it was -64% (active); in the assay with UO-31 renal, -90.8% (active); in the assay on TK-10 renal, -93.8% (active); in the assay with ACHN renal, -92.5% (active). Moreover, the growth in the assay with CAKI-1 renal is -95.9% (active); in the assay on A498 renal, -86.5% (active); with CCRF-CEM leukemia, -60% (active); in the assay with MOLT-4 leukemia, -61.1% (active).
Consider `COc1ccc([C@H]2c3[nH]c4ccccc4c3C[C@@H]3C(=O)N(C4CCN(Cc5ccccc5)CC4)CC(=O)N23)c(OC)c1`, for which the growth is 48.3% in the assay with HCT-15 colon; 43.1% in the assay with HT29 colon; 83.1% with SNB-75 CNS; 83.1% with SNB-19 CNS; 75.8% with U251 CNS; 73.7% with SK-MEL-5 melanoma. For the same molecule, the growth was 87.2% in the assay on UACC-62 melanoma; 58.7% in the assay with LOX IMVI melanoma; 85.1% in the assay with SK-MEL-28 melanoma; 103% with SK-MEL-2 melanoma; 64.5% in the assay with EKVX NSCLC; 75.6% in the assay on SN12C renal. The growth in the assay on UO-31 renal is 42.6%; in the assay with TK-10 renal, 103%; with CAKI-1 renal it was 56.4%; in the assay on A498 renal, 93.8%; with CCRF-CEM leukemia it was 61.8%; in the assay with MOLT-4 leukemia, 45.1%.
Take `COc1cc(/C=C2\SC(=O)NC2=O)ccc1OCC(=O)Nc1ccc(C(=O)/C=C/c2cc3ccccc3nc2Cl)cc1`: the growth in the assay with HCT-15 colon was 89.7%; in the assay with HT29 colon it was 69.9%; with SNB-19 CNS it was 85.6%; with U251 CNS it was 90.3%; in the assay with PC-3 prostate, 82.1%; in the assay with SK-MEL-5 melanoma, 32.7%. In addition, the growth is 84.3% with UACC-62 melanoma; 81.6% in the assay on LOX IMVI melanoma; 105% with SK-MEL-28 melanoma; 103% in the assay with SK-MEL-2 melanoma; 77% in the assay with EKVX NSCLC; 93.5% in the assay on SN12C renal. Further, the growth was 66.1% in the assay on UO-31 renal; 104% in the assay with TK-10 renal; 93.8% in the assay on ACHN renal; 80.3% in the assay with CAKI-1 renal; 111% in the assay with A498 renal; 57.2% with CCRF-CEM leukemia. For the same molecule, the growth with MOLT-4 leukemia was 51.4%.

Source of the values: PubChem BioAssay (NCI).
